According to PubChem BioAssay AID777 (Sanford-Burnham Center for Chemical Genomics, 2007):
About 19,000 (20%) of roughly 96,000 compounds were called active. Not all results are given here. A number with no mark means an inactive call.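 The calls were made as follows: active = blocking of liver enzyme CYP2C9 beyond about 50% at 5 µM (limit read from the data); inactive = the rest.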

The molecules below were run against Cytochrome P450 2C9 (Homo sapiens) (UniProt P11712) (assay: blockers of cytochrome P450 2C9 activity – biochemical, luminescence, ADME assay, primary screen (AID 777)). Settings: CYP2C9 Supersomes, luciferin-H conversion, at 5 µM, stronger effect = higher value.
Sequence of Cytochrome P450 2C9 (Homo sapiens) (P11712 whole entry, looked up): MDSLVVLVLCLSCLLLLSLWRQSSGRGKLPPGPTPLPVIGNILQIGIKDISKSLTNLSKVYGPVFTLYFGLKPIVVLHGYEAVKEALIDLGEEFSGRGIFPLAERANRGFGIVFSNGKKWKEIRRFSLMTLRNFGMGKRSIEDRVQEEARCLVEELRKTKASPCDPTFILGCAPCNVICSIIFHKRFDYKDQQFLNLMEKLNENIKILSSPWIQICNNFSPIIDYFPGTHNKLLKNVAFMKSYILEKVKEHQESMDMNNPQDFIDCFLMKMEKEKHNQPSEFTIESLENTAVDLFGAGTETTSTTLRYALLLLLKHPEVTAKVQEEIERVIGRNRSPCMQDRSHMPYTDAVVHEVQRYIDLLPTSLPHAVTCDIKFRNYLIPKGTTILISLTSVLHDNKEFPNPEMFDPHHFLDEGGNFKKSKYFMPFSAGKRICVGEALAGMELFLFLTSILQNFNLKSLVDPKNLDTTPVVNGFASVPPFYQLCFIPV
`O=C(CSc1nnc(-c2cccs2)n1Cc1ccccc1)N1CCc2ccccc2C1` gave an inhibition of 48%.
`Cc1ccc(NC(=O)CCNS(=O)(=O)c2ccc3c(c2)oc(=O)n3C)cc1C` was tested, and the inhibition was -21.7%.
`CCN(CC)Cc1c(C(=O)OC)nnn1-c1nonc1N` was tested, and the inhibition was -22.1%.
For `CCNC(=O)N1CCNC(=O)C1CC(=O)Nc1ccc(C(=O)OCC)cc1` (stereo not drawn), the inhibition was 1.1%.
Work on `Cc1nc2cc(NC(=O)NCc3ccccc3)ccc2o1` yielded an inhibition of -5.6%.
With `O=C1CC(c2ccccc2)C(=O)N1c1cccc(O)c1` (stereo not drawn) the inhibition was 45%.
With `O=C(CSC1=Nc2ccccc2C2=NC(CC(=O)NCc3ccco3)C(=O)N12)NCc1ccco1` (stereo not drawn) the inhibition was 65.1% (active).
For `CCC1(C)N(O)C(C)(C)C(c2ccc(OC)cc2)=[N+]1[O-]` (stereo not drawn), the inhibition was 0.3%.
`CCn1c(COc2ccc(OC)cc2)nnc1SCC(=O)Nc1cc(OC)ccc1OC` was tested, and the inhibition was 53.8% (active).
For `N#CC1=C(SCc2ccc(C#N)cc2)N=C(N)C(c2nc(-c3ccccc3)cs2)C12CCCCC2` (stereo not drawn), the inhibition was 98.6% (active).
`COc1ccc(C(C)=O)cc1COC(=O)Cn1cnc2ccccc2c1=O` gave an inhibition of 41.4%.
Work on `Cc1ccccc1OC/C(O)=C(\C#N)c1nc2ccccc2[nH]1` yielded an inhibition of 45.5%.
With `Cc1ccc(S(=O)(=O)NCc2cn3ccsc3n2)c(C)c1` the inhibition was 21.3%.
With `Cc1ccc(/C=N/NC(=O)Cn2nc(C)c(Br)c2C)o1` the inhibition was 23.7%.
Work on `Cc1ccccc1CS(=O)(=O)CC1(O)CCN(C(=O)c2cccc(C(F)(F)F)c2)CC1` yielded an inhibition of 4.9%.
Molecule `COc1nc(-c2ccc(Cl)cc2)ccc1-c1noc(-c2cccs2)n1` has an inhibition of 23.2%.
For `O=S1(=O)CCN2C(=N1)SC1=C2CCN(Cc2ccccc2)C1`, the inhibition was 0.4%.
`O=P(O)(CN1CCCCC1)CN1CCCCC1` showed an inhibition of -9.6%.
`CCOC(=O)C1CCN(C(=O)COc2cc(C)c(Br)c(C)c2)CC1` was tested, and the inhibition was 15.8%.
`Cc1nc2cc(-c3ccc(F)cc3)nn2c(N2CCOCC2)c1C` showed an inhibition of 8.9%.
`CCOC(=O)C1CN(S(=O)(=O)c2ccc(F)cc2)C1` was tested, and the inhibition was 8.2%.
`ONC(=Nc1ccccc1)c1ccccc1Cl` gave an inhibition of 2.1%.
For `CCOc1ccccc1C1NC(=O)NC(C)=C1C(=O)OCc1ccco1` (stereo not drawn), the inhibition was 75.3% (active).
`CCOc1ccc(N(CC(=O)NCc2ccc(OC)cc2)S(=O)(=O)c2c(C)noc2C)cc1` gave an inhibition of 3.9%.
`COC(=O)C1=C(C)NC(=O)NC1/C=C/c1ccccc1` (stereo not drawn) gave an inhibition of -0.6%.
With `COc1ccc(C2C(C#N)=C(N)Oc3cc(N)ccc32)cc1OC` (stereo not drawn) the inhibition was 85.7% (active).
For `CCOC(=O)c1ccc(N2C(=O)CC(Sc3nc(O)c(CC)c(=O)[nH]3)C2=O)cc1` (stereo not drawn), the inhibition was 26.2%.
`Cn1ncc(Br)c1C(=O)NCc1cccs1` gave an inhibition of 1.5%.
